Here are results for six compounds from ChEMBL document CHEMBL2218924, “A broad activity screen in support of a chemogenomic map for kinase signalling research and drug discovery” (Biochem J, 2013).

For assay [1], the target named is T1, Dual specificity mitogen-activated protein kinase kinase 6 (Homo sapiens) (UniProt P52564).
T1 sequence (whole entry): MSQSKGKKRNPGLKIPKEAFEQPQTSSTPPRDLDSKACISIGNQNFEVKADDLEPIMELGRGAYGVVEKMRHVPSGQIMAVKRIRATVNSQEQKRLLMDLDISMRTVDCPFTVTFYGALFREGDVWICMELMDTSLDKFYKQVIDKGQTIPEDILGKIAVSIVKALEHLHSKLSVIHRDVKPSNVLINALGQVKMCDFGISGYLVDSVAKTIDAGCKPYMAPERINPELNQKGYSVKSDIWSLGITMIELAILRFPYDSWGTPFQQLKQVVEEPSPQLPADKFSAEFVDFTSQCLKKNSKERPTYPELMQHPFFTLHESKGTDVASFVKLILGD
The conditions noted are these: at 1 µM.

The target of assay [2] is T1, Dual specificity mitogen-activated protein kinase kinase 6 (Homo sapiens). The conditions noted are these: at 10 µM.
The target of assay [3] is T2, Dual specificity mitogen-activated protein kinase kinase 7 (Homo sapiens) (UniProt O14733).
T2 sequence (whole entry): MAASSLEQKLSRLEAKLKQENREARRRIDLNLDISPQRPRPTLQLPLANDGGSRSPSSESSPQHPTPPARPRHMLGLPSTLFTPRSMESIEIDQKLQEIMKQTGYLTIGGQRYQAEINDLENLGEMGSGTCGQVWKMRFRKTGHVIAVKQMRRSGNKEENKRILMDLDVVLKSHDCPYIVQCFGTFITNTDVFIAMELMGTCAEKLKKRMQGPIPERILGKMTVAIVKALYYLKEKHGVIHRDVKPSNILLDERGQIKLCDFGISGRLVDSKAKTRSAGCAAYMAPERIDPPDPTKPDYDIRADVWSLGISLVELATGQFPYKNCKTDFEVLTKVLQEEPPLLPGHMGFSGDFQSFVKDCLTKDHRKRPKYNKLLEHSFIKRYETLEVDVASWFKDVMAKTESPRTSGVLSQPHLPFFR
The conditions noted are these: at 1 µM.

The target in assay [4] is T2, Dual specificity mitogen-activated protein kinase kinase 7 (Homo sapiens). The conditions noted are these: at 10 µM.
Assay [5] addresses Myosin light chain kinase, smooth muscle (Homo sapiens) (UniProt Q15746). As to conditions: at 1 µM.
The target is the same in assay [6]. As to conditions: at 10 µM.
In assay [7] the target is Mitogen-activated protein kinase kinase kinase 9 (Homo sapiens) (UniProt P80192). As to conditions: at 1 µM.
The target is the same in assay [8]. As to conditions: at 10 µM.
In assay [9] the target is Serine/threonine-protein kinase MRCK alpha (Homo sapiens) (UniProt Q5VT25). The conditions noted are these: at 1 µM.
Assay [10] shares this target. As to conditions: at 10 µM.
The target in assay [11] is Serine/threonine-protein kinase MRCK beta (Homo sapiens) (UniProt Q9Y5S2). As to conditions: at 1 µM.
Assay [12] shares this target. The conditions noted are these: at 10 µM.
Assay [13] concerns the target Ribosomal protein S6 kinase alpha-5 (Homo sapiens) (UniProt O75582). The conditions noted are these: at 1 µM.
Assay [14] has the same target. The conditions noted are these: at 10 µM.
The target in assay [15] is Ribosomal protein S6 kinase alpha-4 (Homo sapiens) (UniProt O75676). The conditions noted are these: at 1 µM.
Assay [16] has the same target. The conditions noted are these: at 10 µM.
Assay [17] deals with SRSF protein kinase 3 (Homo sapiens) (UniProt Q9UPE1). As to conditions: at 1 µM.
The target is the same in assay [18]. As to conditions: at 10 µM.
The target of assay [19] is T3, Serine/threonine-protein kinase 4 (Homo sapiens) (UniProt Q13043).
T3 sequence (whole entry): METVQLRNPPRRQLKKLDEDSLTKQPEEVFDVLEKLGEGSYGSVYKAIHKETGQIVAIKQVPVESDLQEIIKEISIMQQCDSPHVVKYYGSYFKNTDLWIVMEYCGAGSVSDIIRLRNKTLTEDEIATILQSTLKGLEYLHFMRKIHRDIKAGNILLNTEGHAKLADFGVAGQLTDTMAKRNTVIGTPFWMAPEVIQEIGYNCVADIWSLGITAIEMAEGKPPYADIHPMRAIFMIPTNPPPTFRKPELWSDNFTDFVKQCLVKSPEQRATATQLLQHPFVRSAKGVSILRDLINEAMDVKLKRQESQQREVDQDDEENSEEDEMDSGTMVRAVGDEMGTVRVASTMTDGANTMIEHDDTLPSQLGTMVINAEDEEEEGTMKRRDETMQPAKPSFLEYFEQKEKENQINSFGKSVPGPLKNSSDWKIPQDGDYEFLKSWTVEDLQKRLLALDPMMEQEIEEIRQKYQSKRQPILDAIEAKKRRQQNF
As to conditions: at 1 µM.

Assay [20] has as its target T3, Serine/threonine-protein kinase 4 (Homo sapiens). As to conditions: at 10 µM.

Chain of Ribosomal protein S6 kinase alpha-4 (Homo sapiens) (O75676 whole entry, looked up): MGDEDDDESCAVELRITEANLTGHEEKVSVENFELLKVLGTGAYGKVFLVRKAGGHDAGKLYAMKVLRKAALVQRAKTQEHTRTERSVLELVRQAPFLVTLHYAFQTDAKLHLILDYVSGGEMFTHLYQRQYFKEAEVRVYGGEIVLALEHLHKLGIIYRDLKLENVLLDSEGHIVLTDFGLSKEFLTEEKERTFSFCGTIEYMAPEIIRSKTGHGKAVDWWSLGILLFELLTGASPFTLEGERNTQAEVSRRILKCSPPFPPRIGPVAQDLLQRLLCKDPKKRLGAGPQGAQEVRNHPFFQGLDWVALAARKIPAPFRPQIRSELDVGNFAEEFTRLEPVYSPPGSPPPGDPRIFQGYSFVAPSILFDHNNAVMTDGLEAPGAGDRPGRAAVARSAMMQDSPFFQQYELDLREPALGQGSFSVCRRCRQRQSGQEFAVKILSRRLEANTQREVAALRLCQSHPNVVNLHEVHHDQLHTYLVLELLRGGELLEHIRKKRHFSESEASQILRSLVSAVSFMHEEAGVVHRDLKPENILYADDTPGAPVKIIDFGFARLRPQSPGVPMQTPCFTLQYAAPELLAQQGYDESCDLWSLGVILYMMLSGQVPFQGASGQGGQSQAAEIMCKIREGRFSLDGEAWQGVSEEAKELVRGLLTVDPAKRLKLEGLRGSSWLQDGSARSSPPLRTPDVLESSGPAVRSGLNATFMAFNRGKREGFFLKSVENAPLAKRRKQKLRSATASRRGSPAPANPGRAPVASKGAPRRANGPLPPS
Chain of Mitogen-activated protein kinase kinase kinase 9 (Homo sapiens) (P80192 whole entry, looked up): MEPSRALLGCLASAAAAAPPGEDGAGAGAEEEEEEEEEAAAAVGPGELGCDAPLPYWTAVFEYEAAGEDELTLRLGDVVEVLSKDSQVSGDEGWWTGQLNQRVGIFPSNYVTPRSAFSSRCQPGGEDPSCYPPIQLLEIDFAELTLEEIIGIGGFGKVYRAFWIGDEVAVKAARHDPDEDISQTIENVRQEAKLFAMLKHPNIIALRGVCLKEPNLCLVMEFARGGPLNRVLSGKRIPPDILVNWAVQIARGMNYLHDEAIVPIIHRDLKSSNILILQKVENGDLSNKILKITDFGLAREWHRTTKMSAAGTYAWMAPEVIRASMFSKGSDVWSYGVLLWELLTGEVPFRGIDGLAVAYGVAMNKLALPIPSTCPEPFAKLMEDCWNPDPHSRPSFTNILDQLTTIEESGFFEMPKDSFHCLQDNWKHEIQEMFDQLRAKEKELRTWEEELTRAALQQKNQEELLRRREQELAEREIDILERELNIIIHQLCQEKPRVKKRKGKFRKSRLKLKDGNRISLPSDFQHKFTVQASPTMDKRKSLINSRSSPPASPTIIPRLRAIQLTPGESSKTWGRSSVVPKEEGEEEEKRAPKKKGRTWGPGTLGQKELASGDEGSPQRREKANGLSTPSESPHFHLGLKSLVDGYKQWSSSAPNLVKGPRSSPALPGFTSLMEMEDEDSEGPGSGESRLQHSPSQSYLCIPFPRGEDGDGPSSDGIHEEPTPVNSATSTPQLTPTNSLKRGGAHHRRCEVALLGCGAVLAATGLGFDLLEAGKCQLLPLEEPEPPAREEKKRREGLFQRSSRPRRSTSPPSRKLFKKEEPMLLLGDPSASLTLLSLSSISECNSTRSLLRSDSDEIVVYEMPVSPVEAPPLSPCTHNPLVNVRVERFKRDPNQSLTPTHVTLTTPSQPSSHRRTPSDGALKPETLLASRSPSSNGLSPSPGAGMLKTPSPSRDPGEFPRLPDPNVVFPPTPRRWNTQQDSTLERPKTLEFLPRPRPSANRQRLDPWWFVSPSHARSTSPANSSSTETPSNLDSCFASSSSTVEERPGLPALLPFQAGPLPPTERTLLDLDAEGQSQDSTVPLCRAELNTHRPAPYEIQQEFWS
Chain of SRSF protein kinase 3 (Homo sapiens) (Q9UPE1 whole entry): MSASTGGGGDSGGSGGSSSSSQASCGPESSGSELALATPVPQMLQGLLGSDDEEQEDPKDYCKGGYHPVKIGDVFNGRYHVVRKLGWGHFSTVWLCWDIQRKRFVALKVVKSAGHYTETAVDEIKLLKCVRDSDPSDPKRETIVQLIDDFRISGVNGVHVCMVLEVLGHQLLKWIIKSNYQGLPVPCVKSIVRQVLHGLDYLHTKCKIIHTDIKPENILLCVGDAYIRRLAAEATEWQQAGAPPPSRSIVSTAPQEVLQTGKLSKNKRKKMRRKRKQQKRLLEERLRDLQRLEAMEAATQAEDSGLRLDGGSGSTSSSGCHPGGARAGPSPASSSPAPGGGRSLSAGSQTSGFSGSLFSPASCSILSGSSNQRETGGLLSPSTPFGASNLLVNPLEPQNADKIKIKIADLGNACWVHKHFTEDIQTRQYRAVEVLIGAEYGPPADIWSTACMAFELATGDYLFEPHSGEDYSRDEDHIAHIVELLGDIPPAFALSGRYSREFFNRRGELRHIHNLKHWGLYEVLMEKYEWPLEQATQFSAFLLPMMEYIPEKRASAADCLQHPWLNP
Chain of Myosin light chain kinase, smooth muscle (Homo sapiens) (Q15746 whole entry): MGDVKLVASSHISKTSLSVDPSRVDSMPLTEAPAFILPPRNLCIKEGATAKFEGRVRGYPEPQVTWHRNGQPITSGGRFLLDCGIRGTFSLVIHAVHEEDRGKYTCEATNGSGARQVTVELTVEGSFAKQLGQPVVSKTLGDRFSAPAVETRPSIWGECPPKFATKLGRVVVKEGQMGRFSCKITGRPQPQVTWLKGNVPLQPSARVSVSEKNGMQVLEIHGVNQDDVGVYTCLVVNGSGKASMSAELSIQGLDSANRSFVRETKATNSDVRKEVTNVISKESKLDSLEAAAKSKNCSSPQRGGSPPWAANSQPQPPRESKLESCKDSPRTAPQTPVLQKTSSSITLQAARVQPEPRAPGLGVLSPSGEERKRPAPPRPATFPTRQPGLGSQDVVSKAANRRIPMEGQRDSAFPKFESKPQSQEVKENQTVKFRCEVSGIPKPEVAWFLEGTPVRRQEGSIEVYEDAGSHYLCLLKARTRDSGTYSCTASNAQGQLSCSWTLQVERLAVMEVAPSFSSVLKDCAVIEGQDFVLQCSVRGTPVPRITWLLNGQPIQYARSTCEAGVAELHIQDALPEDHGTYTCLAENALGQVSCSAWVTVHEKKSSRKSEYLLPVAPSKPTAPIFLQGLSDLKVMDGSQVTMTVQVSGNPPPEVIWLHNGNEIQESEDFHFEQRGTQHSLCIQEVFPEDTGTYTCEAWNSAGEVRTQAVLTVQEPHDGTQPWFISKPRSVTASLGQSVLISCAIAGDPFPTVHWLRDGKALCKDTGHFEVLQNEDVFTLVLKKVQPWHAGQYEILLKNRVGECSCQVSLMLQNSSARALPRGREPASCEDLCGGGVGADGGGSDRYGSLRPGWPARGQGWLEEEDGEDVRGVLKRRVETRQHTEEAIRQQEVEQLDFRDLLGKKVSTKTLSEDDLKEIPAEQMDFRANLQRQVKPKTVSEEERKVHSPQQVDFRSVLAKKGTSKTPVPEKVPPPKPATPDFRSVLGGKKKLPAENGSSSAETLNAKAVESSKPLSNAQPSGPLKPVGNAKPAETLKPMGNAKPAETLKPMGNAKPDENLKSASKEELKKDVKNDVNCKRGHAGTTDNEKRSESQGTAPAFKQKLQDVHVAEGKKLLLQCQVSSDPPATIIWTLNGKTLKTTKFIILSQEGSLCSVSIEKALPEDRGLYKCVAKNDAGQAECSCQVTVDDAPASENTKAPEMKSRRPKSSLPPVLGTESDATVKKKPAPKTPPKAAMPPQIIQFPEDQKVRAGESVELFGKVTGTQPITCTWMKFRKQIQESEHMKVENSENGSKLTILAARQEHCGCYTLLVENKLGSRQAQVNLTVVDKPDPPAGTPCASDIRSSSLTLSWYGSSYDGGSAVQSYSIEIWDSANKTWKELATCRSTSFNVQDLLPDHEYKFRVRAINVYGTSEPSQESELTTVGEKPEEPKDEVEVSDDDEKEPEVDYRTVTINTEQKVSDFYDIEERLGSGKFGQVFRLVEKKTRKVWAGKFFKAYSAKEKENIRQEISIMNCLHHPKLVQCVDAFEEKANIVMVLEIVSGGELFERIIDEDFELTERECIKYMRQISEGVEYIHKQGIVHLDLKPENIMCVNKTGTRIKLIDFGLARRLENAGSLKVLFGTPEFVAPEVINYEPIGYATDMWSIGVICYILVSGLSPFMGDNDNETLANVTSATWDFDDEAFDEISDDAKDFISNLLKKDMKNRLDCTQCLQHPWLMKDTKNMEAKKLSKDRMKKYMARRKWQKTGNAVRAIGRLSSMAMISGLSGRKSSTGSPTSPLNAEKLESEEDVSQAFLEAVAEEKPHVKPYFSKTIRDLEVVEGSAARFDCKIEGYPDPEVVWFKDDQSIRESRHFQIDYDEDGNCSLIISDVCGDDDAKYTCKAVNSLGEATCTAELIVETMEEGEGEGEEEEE

With `Ic1cccc(CSc2nnc(-c3ccncc3)o2)c1`, the residual activity in [1] was determined as 100%; in assay [2], 77%; in assay [3], 70%; in assay [4], 94%; in assay [5], 84%; in [6], 68%. The residual activity in assay [7] came to 90%; in assay [8] it was 88%; in assay [9], 123%; in assay [10], 87%; in assay [11], 87%; in assay [12], 82%. Moreover, the residual activity worked out at 95% in [13]; 82% in assay [14]; 65% in assay [15]; 53% in [16]; 90% in assay [17]; 92% in assay [18]. Also, the results for the residual activity in assay [19] and in assay [20] were 106% and 101%, respectively.
With `CN(C)c1ccc(/C=C2\C(=O)Nc3ccccc32)cc1`, the residual activity in assay [1] was 97%; in assay [2] it was 91%; in assay [3], 91%; in assay [4], 84%; in assay [5] it was 77%; in assay [6] it was 56%. For the same compound, the residual activity in [7] is 39%; in assay [8] it was 16%; in assay [9] it was 113%; in [10] it was 105%; in assay [11], 106%; in assay [12], 102%. The residual activity in assay [13] is 116%; in [14], 79%; in assay [15], 87%; in assay [16], 57%; in assay [17], 103%; in assay [18] it was 80%. The residual activity in [19] amounted to 95%; in [20] it was 74%.
Take `Nc1n[nH]c2nnc(-c3c(-c4ccccc4)nn4ccccc34)cc12`: the residual activity is 104% in assay [1]; 65% in [2]; 88% in assay [3]; 70% in assay [4]; 113% in [5]; 74% in assay [6]. Also, the residual activity in assay [7] amounted to 86%; in assay [8], 31%; in [9], 111%; in assay [10], 98%; in assay [11], 90%; in assay [12], 79%. Also, the residual activity in assay [13] is 102%; in assay [14] it was 113%; in assay [15], 93%; in assay [16], 78%; in [17], 93%; in assay [18], 56%. The residual activity was determined as 71% in assay [19] and 87% in [20].
Take `Oc1ccc(-c2nc(-c3ccc(F)cc3)c(-c3ccncc3)[nH]2)cc1`: the residual activity in assay [1] is 12%; in assay [2], -1%; in assay [3], 80%; in assay [4] it was 57%; in [5], 111%; in assay [6] it was 80%. Also, the residual activity worked out at 54% in assay [7]; 12% in [8]; 116% in assay [9]; 103% in [10]; 105% in [11]; 92% in [12]. In addition, the residual activity in assay [13] worked out at 102%; in [14], 98%; in assay [15], 77%; in assay [16] it was 43%; in [17], 120%; in [18], 110%. Further, the residual activity came to 92% in assay [19] and 113% in [20].
As for `O=C1NC(=O)/C(=C\c2ccc3nccnc3c2)S1`, the residual activity in assay [1] is 95%; in assay [2] it was 85%; in [3], 96%; in assay [4], 88%; in assay [5] it was 81%; in assay [6] it was 62%. The residual activity in assay [7] turned out to be 80%; in assay [8], 53%; in assay [9], 106%; in [10], 93%; in assay [11] it was 93%; in assay [12] it was 53%. Also, the residual activity turned out to be 123% in assay [13]; 90% in assay [14]; 89% in assay [15]; 68% in assay [16]; 94% in [17]; 69% in [18]. Further, the results for the residual activity in [19] and in assay [20] were 94% and 101%, respectively.
For `O=c1cc(-c2cccc3c2Sc2ccccc2S3)oc(N2CCOCC2)c1`, the residual activity was found to be 113% in assay [1]; 78% in assay [2]; 106% in [3]; 82% in assay [4]; 114% in assay [5]; 69% in assay [6]. Further, the residual activity is 103% in [7]; 96% in [8]; 110% in assay [9]; 112% in [10]; 93% in [11]; 93% in assay [12]. The residual activity in assay [13] was found to be 104%; in [14], 116%; in assay [15], 95%; in assay [16], 90%; in assay [17], 103%; in [18], 94%. For the same compound, the residual activity in assay [19] is 99%; in [20], 109%.
